Rows were chosen to be rich in hits. Some 2.4% of all compounds tested hit in one or more screens of this group.
MLLE-PAM2 inh: blocks PAM2 peptide binding to the PABP1 MLLE domain. P11940. GST-MLLE / FITC-PAM2 fluorescence polarization. inhibition, % at 20 µM. hit rate 0.36% among 360,000; in the data active = inhibition above about 35%, passing the limit was not always enough
eIF4H FP inh: inhibitors of RNA binding by human eIF4H; eIF4H fluorescence polarization binding assay; AID 2012; Q15056; inhibition, % at 35 µM; hit rate 0.94% among 290,000;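 also: calls also rest on retests at 20 µM and on dose response follow-up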
HMGR II inh: blocks class II HMG-CoA reductase of Enterococcus faecalis. hit rate 0.41% among 190,000. inhibition, % at 10 µM. purified E. faecalis HMGR, NADPH absorbance 340 nm kinetic;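 active = inhibition above a set limit, the median over all tested compounds plus 3 SD, cut at about 9.5% in these data; inconclusive = no clear call, values can overlap the other calls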;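 also: enzyme runs in reverse so mevalonate oxidation gives rising NADPH absorbance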
PHOSPHO1 block: inhibitors of human PHOSPHO1 phosphatase; hit rate 1.1% among 290,000; Q8TCT1; AID 1565; inhibition, % at 13.3 µM; recombinant PHOSPHO1, absorbance phosphatase assay; in the data active = inhibition above about 60%
Target sequence (Q8TCT1 whole entry, looked up): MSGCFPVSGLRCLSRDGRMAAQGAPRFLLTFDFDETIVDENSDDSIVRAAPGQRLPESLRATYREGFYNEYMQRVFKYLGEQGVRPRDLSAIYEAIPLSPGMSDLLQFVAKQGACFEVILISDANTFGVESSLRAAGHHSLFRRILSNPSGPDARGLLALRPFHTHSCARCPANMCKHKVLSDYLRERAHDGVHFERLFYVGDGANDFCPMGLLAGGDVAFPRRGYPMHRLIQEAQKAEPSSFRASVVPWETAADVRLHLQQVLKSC
PABP polyA inh: PABP-poly(A) binding inhibition | hit rate 1% among 290,000 | AID 2014 | PABP-poly(A) RNA binding, fluorescence polarization | calls only at 35 µM | P11940;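 also: calls also rest on retests at 20 µM and on dose response follow-up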
Numbers stand for hits; - = inactive; ? = inconclusive; . = no result given; + = active, no number; ! = a repeat was not active. Unless noted, no rule for the calls is given here.

SMILES	MLLE-PAM2 inh	eIF4H FP inh	HMGR II inh	PHOSPHO1 block	PABP polyA inh
O=C(NC(c1ccccc1)c1ccccc1)C1(c2cccs2)CCOCC1	-	?	-	-	+
COc1ccc(OC)c(-n2c(-c3cnccn3)n[nH]c2=S)c1	-	-	-	84	-
CCOC(=O)C(CC)Sc1nc2c(c(=O)[nH]c(=O)n2C)n1CCc1ccccc1 (configuration not stated)	40	-	-	-	-
COc1ccc(OC)c(NC(=S)NCc2ccc(S(N)(=O)=O)cc2)c1	-	-	-	-	-
C=CCn1c(SCC(=O)c2ccc(CNC(C)=O)o2)nc2scc(C3CC3)c2c1=O	-	77	-	-	-
Cc1cc(F)ccc1-c1cc(C(=O)NCc2cccc(C(F)(F)F)c2)[nH]n1	-	.	.	.	.
CC1=NN(c2ccc(C)cc2)C(=O)/C1=C/c1ccc(-c2cc([N+](=O)[O-])ccc2O)o1	-	105.2	.	-	+
COc1ccc(-c2nc(=S)[nH][nH]2)cc1OC	-	-	-	-	-
Cc1cc(=O)[nH]c(SCc2ccc(Cl)cc2Cl)n1	-	-	.	.	-
Cc1ccc(C)c(NC(=O)Cn2cnc3c(oc4ccccc43)c2=O)c1	-	-	-	-	-
O=C(O)CC(c1ccccc1)n1cccc1 (configuration not stated)	-	-	-	87	-
COC(=O)C1=NN(c2ccccc2)C2(S1)SC(C(C)=O)=C(C)N2c1ccccc1 (configuration not stated)	-	-	-	-	-
O=C(CNc1cccc(S(=O)(=O)N2CCCC2)c1)Nc1cccc(C(F)(F)F)c1	-	.	.	.	.
O=C(CCC(=O)N1CCOCC1)Nc1nnc(C2CCCCC2)s1	-	-	-	-	-
O=C(Nc1nnc(C2=COCCO2)o1)c1ccc(Cl)cc1	-	-	-	-	-
CCOC(=O)C1(C)CCCN1C(=O)c1ccc(C(F)(F)F)nc1C (configuration not stated)	-	.	.	.	.
CC(C)c1ccc(-c2csc3nc[nH]c(=O)c23)cc1	-	-	.	-	-
CC1CCN(c2ccccc2NC(=S)NC(=O)c2cccs2)CC1	-	-	-	-	-
O=[N+]([O-])c1ccc(N2CCCCC2)cc1N1CCOCC1	-	-	-	-	-
Cc1ccc(-c2cc(-c3ccccc3Cl)c(C#N)c(N)n2)o1	-	66	-	-	+
CCOc1ccccc1-n1c(=S)sc2c(=O)n(-c3ccc(C)cc3)c(=S)[nH]c21	-	+	-	-	+
CNC(=O)c1c(NC(=O)CS(=O)(=O)c2ccc(Cl)cc2)sc(C)c1C	-	.	.	.	.
CCN1CCN(S(=O)(=O)c2ccc(Cl)c(C(=O)N(C)CCOc3ccc(Cl)cc3)c2)CC1	-	.	.	.	.
OCCNCCNCc1ccccc1OCc1ccccc1	-	-	-	-	-
CCC(N1CCOC1=O)S(=O)(=O)c1ccc(C)cc1 (configuration not stated)	-	-	-	93	-
SMILES	MLLE-PAM2 inh	eIF4H FP inh	HMGR II inh	PHOSPHO1 block	PABP polyA inh
CCN(CC(=O)NCc1ccc(Cl)cc1)C(=O)/C=C/c1ccccc1	-	-	.	-	-
O=C(O)C1CCCCC1C(=O)Nc1nc(-c2ccc(Cl)s2)cs1 (configuration not stated)	-	76.5	-	-	+
CC(C)NCC(O)(c1ccc(Cl)cc1)c1ccc(Cl)cc1	-	-	13	-	-
Cc1ccc(S(=O)(=O)N2CCCOC2CNC(=O)C(=O)NCCCn2ccnc2)cc1 (configuration not stated)	-	-	-	-	-
CCOC(=O)c1sc(NC(=O)CN2C(=O)C3CC=CCC3C2=O)nc1C (configuration not stated)	-	.	.	.	.
CCN(CC)S(=O)(=O)c1cccc(NC(=O)COC(=O)CCC(=O)c2cccs2)c1	-	-	-	73.2	-
CCC(C)[C@H](NC(=O)C1CC(=O)N(c2ccc3c(c2)OCCO3)C1)C(=O)N1CCCCC1 (some centres not stated)	-	-	.	-	-
Cc1ccc(NC(=O)C(=O)NCCN2CCN(S(C)(=O)=O)CC2)cc1C	-	-	-	61	-
COc1ccc(NC(=S)NCCCCCC(=O)C[N+](=O)[O-])cc1	-	-	-	77	-
COC1=CC(=NCl)C=CC1=NCl	41	.	.	.	.
CC(=O)c1ccc(NC(=S)NC(=O)/C=C/c2ccco2)cc1	-	62	.	-	+
COc1ccc(N2C(=O)CC(Sc3nc4c(cc3C#N)CCC4)C2=O)cc1 (configuration not stated)	-	-	-	-	-
CC1=CC(C)(C(Cl)(Cl)Cl)C(C)=CC1=NO (configuration not stated)	-	.	.	.	.
COc1ccc(-c2cn(CCO)c(-c3ccncc3)n2)cc1	-	.	.	.	.
Cc1ccc(S(=O)(=O)NCCCNS(=O)(=O)c2ccccc2)cc1	-	-	.	-	-
CCC(=O)N(CCC1(c2ccccc2OC)CCOC(C(C)C)C1)Cc1ccco1 (configuration not stated)	-	-	.	-	-
O=C(OCc1cc(=O)n2c(n1)sc1ccccc12)c1ccc(O)cc1	-	79.3	-	-	-
CCN(C(=O)CSc1ncccn1)c1c(N)n(Cc2ccccc2)c(=O)[nH]c1=O	-	.	.	.	.
COc1cccc(NC(=O)CN(C)C(=O)c2c(C)noc2C)c1	-	.	.	.	.
COc1cccc2c1NC(C(=O)O)C1CC=CC21 (configuration not stated)	-	95.6	-	-	+
COc1ccc(CN2CCNC(=O)C2CC(=O)N(C)C2CCOCC2)c(F)c1 (configuration not stated)	-	-	.	-	-
C#CCn1c(-c2cccs2)nc2ccccc21	-	-	14	-	-
CCC(C)n1c(=N)c(C#N)cc2c(=O)n3cc(C)ccc3nc21 (configuration not stated)	-	57.7	-	-	+
CCCN1CCc2[nH]c(=S)[nH]c(=O)c2C1	47	-	-	-	-
Cc1[nH]n(C(N)=S)c(=O)c1N=Nc1ccc(S(=O)(=O)N2CCCC2)cc1	41.6	-	-	-	-
SMILES	MLLE-PAM2 inh	eIF4H FP inh	HMGR II inh	PHOSPHO1 block	PABP polyA inh
O=C(Nc1ccc(C(=O)N2CCCCC2)cc1)c1ccccc1	-	.	.	.	.
CC(=O)c1c(N2CCN(c3cccc(Cl)c3)CC2)nc(=S)n(-c2ccccc2)c1C	-	84	-	-	+
CC(C)(C)NC(=O)NC(=O)CSc1n[nH]c(-c2ccccc2Br)n1	-	-	-	63	-
O=C(NC(=S)N1CCCc2ccccc21)c1ccc(Br)cc1	47	-	-	-	-
COC(=O)N/N=C/c1cn(CC(C)COc2ccccc2)c2ccccc12 (configuration not stated)	-	-	-	-	-
CN(C)c1ccc(/C=C/C(=O)c2cccnc2)cc1	-	?	.	60	?
O=P(c1ccccc1)(c1ccccc1)c1cc(S(=O)(=O)O)ccc1O	-	77.5	.	-	+
CC(=O)c1c(N2CCN(c3ccccn3)CC2)nc(=S)n(-c2ccccc2)c1C	-	?	-	-	+
CC1(C(=O)NS(=O)(=O)c2cccs2)CCN1C(=O)c1ccccc1CCc1ccccc1 (configuration not stated)	-	.	.	.	.
CC1CCC(NC(=O)CCS(=O)(=O)c2ccc3c(c2)NC(=O)CS3)CC1 (configuration not stated)	-	-	.	-	-
O=C1N=C(N2CCCC2)S/C1=C\C=C\c1ccccc1	-	-	.	-	-
O=C(NCc1ccccc1F)C1CCCN(S(=O)(=O)N2CCOCC2)C1 (configuration not stated)	-	.	.	-	.
